High-throughput results from PubChem BioAssay.
Most compounds without a hit are left out; they make up all but 4.6% or so of the library.
D1 agonist: agonists of human D1 dopamine receptor; P21728; HEK293 T-REx D1 cells, calcium flux, agonist mode; activation, % at 2 µM; 360,000 tested, 1% active; AID 504660
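Inducible HEK293 T-REx D1 cells, force-coupled to calcium signalling, were plated at 4000 cells/well with tetracycline and held overnight at 30 C. After no-wash calcium dye loading, compound-evoked calcium rise over 180 s flagged agonists.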
TRHR PAM: allosterically enhances the human TRH receptor; AID 493056; 360,000 tested, 0.66% active; TRHR cells, fluo-8 calcium fluorescence, EC20 TRH enhancement; enhancement, % at 2 µM; in the data active = enhancement above about 30%
Target sequence (P34981 whole entry, looked up): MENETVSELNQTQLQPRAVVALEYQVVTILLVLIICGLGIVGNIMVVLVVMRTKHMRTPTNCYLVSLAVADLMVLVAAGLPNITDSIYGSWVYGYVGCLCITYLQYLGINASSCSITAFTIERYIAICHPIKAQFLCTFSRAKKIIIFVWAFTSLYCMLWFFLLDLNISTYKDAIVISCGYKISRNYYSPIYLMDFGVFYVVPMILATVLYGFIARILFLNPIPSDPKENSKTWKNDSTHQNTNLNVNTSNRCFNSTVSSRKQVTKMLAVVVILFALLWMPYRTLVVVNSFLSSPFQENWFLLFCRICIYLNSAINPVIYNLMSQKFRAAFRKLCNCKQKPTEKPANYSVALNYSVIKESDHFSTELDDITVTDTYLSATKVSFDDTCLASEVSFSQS
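Enhancer read-out: after compound pinning and an initial kinetic agonist-mode read, an EC20 of TRH (10 nM final) was injected and fluo-8 calcium signal (Ex 480/Em 530) followed at 1 s/cycle for 100 cycles in TRHR-expressing cells.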
D1 PAM: human D1 dopamine receptor positive modulation | 360,000 tested, 0.036% active | HEK293 TREx D1 cells, calcium flux, dopamine EC20 potentiation | potentiation, % at 10 µM; in the data active = potentiation above about 30%
D1 antagonist: blocks dopamine activation of the human D1 receptor; HEK293 TREx D1 cells, calcium flux, dopamine EC80; hits give low values; P21728; 360,000 tested, 3.2% active; activity change, negative = inhibition, % at 10 µM; in the data active = activity change below about -30%
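Allosteric or orthosteric antagonism assessed as attenuation of the calcium response to EC80 dopamine, added 180 s after compound, in induced HEK293 Trex D1 cells loaded with no-wash calcium dye.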
TRHR ag: activates the human TRH receptor | P34981 | TRHR cells, calcium flux fluo-8, FDSS agonist mode | activation, % at 2 µM | 360,000 tested, 0.18% active
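In this calcium-flux screen, cells bearing human TRHR are dye-loaded with fluo-8, baselined for 10 cycles, then exposed to library compounds; positive kinetic calcium responses during the agonist phase mark hits, with TRH as control.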
Numbers stand for hits. Rule as the data show it, unless noted: active = activation above about 30%; inactive = the rest.

What do the screens show for `CCOc1ccccc1NC(=O)C1=C(C)Nc2ncnn2C1c1ccccn1` (stereo unspecified)?
D1 agonist: inactive; TRHR PAM: inactive; D1 PAM: inactive; D1 antagonist: inactive; TRHR ag: inactive

What do the screens show for `O=C(Nc1cccc(-c2nc3ccccc3s2)c1)c1cc(-n2cnnc2)ccc1Cl`?
D1 agonist: inactive; TRHR PAM: inactive; D1 PAM: inactive; D1 antagonist: inactive; TRHR ag: inactive

What do the screens show for `CCc1ccc(-n2c(=O)c3cccnc3n2CC(=O)Nc2ccccc2C(F)(F)F)cc1`?
D1 agonist: inactive; TRHR PAM: inactive; D1 PAM: inactive; D1 antagonist: -44; TRHR ag: inactive

Results for CCn1c(-c2ccc(S(=O)(=O)N3CCOCC3)cc2)csc1=Nc1ccc(C)c(Cl)c1 ?
D1 agonist: inactive; TRHR PAM: inactive; D1 PAM: inactive; D1 antagonist: -37; TRHR ag: inactive

How did COc1ccccc1Nc1ccncc1[N+](=O)[O-] do in these assays?
D1 agonist: inactive; TRHR PAM: inactive; D1 PAM: inactive; D1 antagonist: -48; TRHR ag: inactive

What do the screens show for `COc1ccc(C(CC(=O)NCc2ccccc2)N2Cc3ccccc3C2=O)cc1` (stereo unspecified)?
D1 agonist: inactive; TRHR PAM: inactive; D1 PAM: inactive; D1 antagonist: inactive; TRHR ag: inactive

What do the screens show for `CCCNC(=O)c1ccc2c(c1)CCN2S(C)(=O)=O`?
D1 agonist: inactive; TRHR PAM: inactive; D1 PAM: inactive; TRHR ag: inactive

Results for CC(C)CCNC(=O)C(=O)Nc1cc2c3c(c1)CCC(=O)N3CCC2 ?
D1 agonist: inactive; TRHR PAM: inactive; D1 PAM: inactive; D1 antagonist: inactive; TRHR ag: inactive

What do the screens show for `Cc1ccc(-n2c(SCC(N)=O)nc3c(oc4ccccc43)c2=O)cc1C`?
D1 agonist: inactive; TRHR PAM: inactive; D1 PAM: inactive; D1 antagonist: inactive; TRHR ag: inactive

What do the screens show for `CCOc1cccc2sc(N(CCCN(C)C)C(=O)Cc3ccccc3)nc12`?
D1 agonist: 36.8; TRHR PAM: inactive; D1 PAM: inactive; D1 antagonist: inactive; TRHR ag: inactive

Results for COc1ccc(/C=C/c2nc(C#N)c(NCCN(C)C)o2)cc1OC ?
D1 agonist: inactive; TRHR PAM: inactive; D1 PAM: inactive; D1 antagonist: -30; TRHR ag: inactive

How did Cc1ccc(-c2ccc(=O)n(CC(=O)Nc3ccc(C(C)C)cc3)n2)cc1 do in these assays?
D1 agonist: inactive; TRHR PAM: inactive; D1 PAM: inactive; D1 antagonist: inactive; TRHR ag: inactive

How did CC(=O)Nc1ccc(C)c([N+](=O)[O-])c1 do in these assays?
D1 agonist: inactive; TRHR PAM: inactive; D1 PAM: inactive; D1 antagonist: inactive; TRHR ag: inactive

How did Nc1nonc1C(=O)N/N=C/c1cc(Br)ccc1O do in these assays?
D1 agonist: 63; TRHR PAM: inactive; D1 PAM: inactive; D1 antagonist: inactive; TRHR ag: 45

What do the screens show for `COc1c(Cl)cc(Cl)cc1/C=C(\C#N)c1nc2ccccc2[nH]1`?
D1 agonist: inactive; TRHR PAM: inactive; D1 PAM: inactive; D1 antagonist: -60.6; TRHR ag: inactive

How did N#Cc1ccc(S(=O)(=O)N2CCN(c3ncccn3)CC2)cc1 do in these assays?
D1 agonist: inactive; TRHR PAM: inactive; D1 PAM: inactive; D1 antagonist: inactive; TRHR ag: inactive

Results for Cc1cccc(CNC(=O)CS(=O)(=O)c2cccc3nsnc23)c1 ?
D1 agonist: inactive; TRHR PAM: inactive; D1 PAM: inactive; D1 antagonist: inactive; TRHR ag: inactive

How did Cc1ccc(S(=O)(=O)N2CCN(C(=O)C3CCCO3)CC2)cc1 (stereo unspecified) do in these assays?
D1 agonist: inactive; TRHR PAM: inactive; D1 PAM: inactive; D1 antagonist: inactive; TRHR ag: inactive

Results for COc1ccc(C(=O)NCC(c2ccc(N(C)C)cc2)N2CCCC2)c(OC)c1 (stereo unspecified) ?
D1 agonist: inactive; TRHR PAM: inactive; D1 PAM: inactive; D1 antagonist: inactive; TRHR ag: inactive
